The source made the active and inactive calls. The calls were made as follows: active = hit-call score of the fitted dose curve at least 0.9, where 1 is the maximum; inactive = score below 0.9.

The target of the test is human CYP3A5, CYP3A5 (gene 1577) (UniProt P20815). The test is described as follows: NVS_ADME_hCYP3A5: NovaScreen (NVS) CYP450-related Enzyme Activity (ADME) Assay for human CYP3A5. As to the method: NVS_ADME_hCYP3A5 is a biochemical, single-readout assay that uses extracted gene-proteins in a cell-free assay. Measurements were taken 0.5 hour after chemical dosing in a 96-well plate.NVS_ADME_hCYP3A5 is one of one assay component(s) measured or calculated from the NVS_ADME_hCYP3A5 assay. It is designed to make measurements of enzyme activity, a form of enzyme reporter, as detected with fluorescence intensity signals by Fluorescence technology.Data from the assay component NVS_ADME_hCYP3A5 was analyzed into 1 assay endpoint. This assay endpoint, NVS_ADME_hCYP3A5, was analyzed in the positive analysis fitting direction relative to Acetonitrile as the negative control and baseline of activity. Using a type of enzyme reporter, loss-of-signal activity can be used to understand changes in the enzymatic activity as they relate to the gene CYP3A5. Furthermore, this assay endpoint can be referred to as a primary readout, because this assay has produced multiple assay endpoints where this one serves a enzymatic activity function. To generalize the intended target to other relatable targets, this assay endpoint is annotated to the cyp intended target family, where the subfamily is xenobiotic metabolism.
Chain of human CYP3A5, CYP3A5 (gene 1577) (P20815 whole entry, looked up): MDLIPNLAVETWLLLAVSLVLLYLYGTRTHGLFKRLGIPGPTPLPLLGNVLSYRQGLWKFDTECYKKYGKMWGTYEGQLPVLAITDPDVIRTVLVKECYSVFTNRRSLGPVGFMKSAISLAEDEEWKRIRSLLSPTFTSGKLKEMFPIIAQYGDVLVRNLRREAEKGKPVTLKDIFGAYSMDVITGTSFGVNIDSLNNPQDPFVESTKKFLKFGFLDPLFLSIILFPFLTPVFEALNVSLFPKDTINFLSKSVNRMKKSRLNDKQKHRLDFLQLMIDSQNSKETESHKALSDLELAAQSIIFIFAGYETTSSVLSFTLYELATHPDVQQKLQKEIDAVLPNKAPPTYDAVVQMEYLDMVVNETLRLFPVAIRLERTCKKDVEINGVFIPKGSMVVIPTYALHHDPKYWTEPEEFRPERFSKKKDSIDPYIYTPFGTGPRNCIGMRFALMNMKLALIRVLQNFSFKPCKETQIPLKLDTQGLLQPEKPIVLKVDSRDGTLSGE
Binding assays used specific radioligands (tritiated, iodinated) with non-radioactive competitive displacement ligands in agonist or antagonist protocols (as indicated) and various reference compounds and inhibitors to titrate specific binding to receptors and transporters. Most enzyme assays (CYPs, kinases, phosphatases, proteases, HDACs) used recombinant protein and specific substrates (fluorescence mostly, some colorimetric and radioactive) and inhibitors, followed by a biochemical separation of substrate and product. All assays for the biochemical HTS were initially run in duplicate at a single concentration (10 uM for CYP450 assays and 25 uM for all others). […]
The AC50 is the concentration at which the activity in the assay is half-maximal. Take `Clc1ccc(C2(Cn3cncn3)CC(Br)CO2)c(Cl)c1` (stereo not drawn): the AC50 is 0.557 µM (active).

For the compound `COP(=S)(OC)Oc1ccc(Sc2ccc(OP(=S)(OC)OC)cc2)cc1`, the AC50 was 13.5 µM (active).

Consider `COC(=O)Nc1cccc(OC(=O)Nc2cccc(C)c2)c1`, for which the outcome was inactive.

The record behind these values is PubChem BioAssay AID2283109 (EPA ToxCast).
